For 89 compounds, AC50 and activity, negative = inhibition results are on record in PubChem BioAssay AID1851 (National Center for Advancing Translational Sciences (NCATS), 2009).

Out of some 16,000 compounds screened, about 5,800 (36%) were called active. Not shown: some 23% with an inconclusive outcome. The list shows a part of the results. Unmarked numbers belong to inactive results. Calls follow the shape of the dose curve; as a rule, active = well fitted curve in the direction sought with a large enough effect; inconclusive = small, poorly fitted or top-dose-only effect, or effect the other way; inactive = no such curve, though single readings can be large or run the other way.
% is scaled to controls: 0 for no effect and ±100 for the full control effect.

In this experiment the target is Cytochrome P450 2C19 (Homo sapiens) (UniProt P33261). The experiment is described as follows: Cytochrome panel assay with activity outcomes. The following applies: recombinant CYP, pro-luciferin dealkylation, luminescence, p450-cyp2c19; series mostly up to 57.1 µM.
Chain of Cytochrome P450 2C19 (Homo sapiens) (P33261 whole entry, looked up): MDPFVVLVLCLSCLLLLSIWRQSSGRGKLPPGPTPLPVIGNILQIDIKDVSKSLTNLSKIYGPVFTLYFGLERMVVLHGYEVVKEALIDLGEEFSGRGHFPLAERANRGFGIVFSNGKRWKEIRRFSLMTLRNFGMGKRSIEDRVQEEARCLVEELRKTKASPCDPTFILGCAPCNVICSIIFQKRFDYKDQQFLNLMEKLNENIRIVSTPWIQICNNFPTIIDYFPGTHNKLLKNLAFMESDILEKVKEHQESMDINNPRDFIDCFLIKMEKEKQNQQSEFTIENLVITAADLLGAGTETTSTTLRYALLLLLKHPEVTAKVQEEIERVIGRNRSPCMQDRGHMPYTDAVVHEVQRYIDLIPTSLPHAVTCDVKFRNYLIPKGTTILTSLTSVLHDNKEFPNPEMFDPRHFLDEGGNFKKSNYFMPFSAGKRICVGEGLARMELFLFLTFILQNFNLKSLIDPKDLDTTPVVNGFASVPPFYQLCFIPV
On to `CC(=C\C(=O)O)/C(=C/c1ccccc1)C(=O)O`, for which the AC50 (in general, the midpoint of the concentration-response curve, whichever way the signal moves) is “inactive”.

Turning to `Cc1ccccc1[C@@H](OCCN(C)C)c1ccccc1`, the AC50 entry is “inactive”.

`CCN(CC)C[C@@H](O)CN1CCCCc2nc(C)c(C)cc21`: the activity, negative = inhibition is 32.1% [at 11.4 µM].

In the case of `O=P(O)(O)O[C@@H]1O[C@H](CO)[C@@H](O)[C@H](O)[C@@H]1O`, the activity, negative = inhibition was 38.5% [at 11.4 µM].

With `CN(CC(=O)O)Cc1c(O)c(Cl)cc(Cl)c1Cl`, the activity, negative = inhibition is 40.6% [at 11.4 µM].

For `CCNc1ncc2nc(-c3cccc(C#N)c3)c(=O)n(C)c2n1`, the AC50 result was “inactive”.

As for `Cc1nc2ccccn2c1/C(O)=C1\C(=O)C(=O)N(CCN2CCOCC2)C1c1cccnc1` (centres undefined), the AC50 entry was “inactive”.

Regarding `CCSC1=C(C#N)C2(CCCCC2)C(C#N)=C(N)N1`, the AC50 was 5.01 µM (active).

For `c1ccc(Nc2nc(-c3ccc4c(c3)OCO4)nc3ccccc23)cc1`, the half-maximal activity concentration (AC50) is 3.16 µM (active).

Turning to `CC1CCN(c2ccc(S(=O)(=O)Nc3cc(C(=O)O)cc(C(=O)O)c3)cc2[N+](=O)[O-])CC1`, the concentration at half-maximal activity (AC50) was 3.16 µM (active).

As to `O=C(CSCc1ccccc1)Nc1cccc(C(=O)Nc2ccccc2C(=O)O)c1`, the AC50 was 11.2 µM (active).

For `Clc1ccc(-c2ccnc(Oc3cc(Cl)ccc3Cl)n2)cc1`, the AC50 is 0.316 µM (active).

As to `CCCNC(=O)OC[C@@H]1O[C@H](CCO/N=C(\C)CCN2CCc3nc(CC)c(CC)cc3C2)C=C[C@@H]1Oc1ccc(OC)cc1`, the activity, negative = inhibition is -24.5% [at 11.4 µM].

For the compound `CCn1c(COc2ccccc2)nnc1SCC(=O)Nc1cc(OC)ccc1OC`, the AC50 is 2.82 µM (active).

Regarding `COc1cccc(-c2cncnc2NCc2ccccc2)c1`, the AC50 was 1.58 µM (active).

As for `CC1(C)O[C@@H]2O[C@H]([C@@H]3COC(C)(C)O3)[C@H](N)[C@H]2O1`, the activity, negative = inhibition was 14.5% [at 11.4 µM].

With `COc1ccc(N2CCN(Cc3nc4c(c(=O)n(C)c(=O)n4C)n3CC(C)=O)CC2)cc1`, the AC50 result was “inactive”.

Take `CC(C)(C)C(=O)NC(=S)NCCc1ccccc1`: the concentration at half-maximal activity (AC50) was 2.51 µM (active).

On to `O=c1c2c(-c3ccc(Cl)cc3)csc2nc2n1CCC2`, for which the AC50 was 8.91 µM (active).

`C/C(CCN1CCc2nc(-c3ccccc3)c(-c3ccccc3)cc2C1)=N\O[C@@H](C)CN1CCCCc2nc(C)c(C)cc21`: the activity, negative = inhibition was -15.5% [at 11.4 µM].

On to `CCN(CC)C(=O)CSc1nc2ccc(NC(=O)CSc3nnc(COc4ccccc4C)n3C)cc2s1`, for which the AC50 was 2.82 µM (active).

On to `Cc1cnc(CNc2ncncc2-c2cccc(C#N)c2)cn1`, for which the AC50 result was “inactive”.

As for `CCOc1ccccc1Oc1coc2cc(OC)ccc2c1=O`, the AC50 is 2.82 µM (active).

Regarding `O=C1CC[C@H](NC(=O)c2ccccc2)C(=O)N1`, the activity, negative = inhibition was 28.7% [at 11.4 µM].

Consider `O=C(O)COc1c(Cl)cc(Cl)c2cccnc12`, for which the activity, negative = inhibition was 26% [at 11.4 µM].

For `Cc1cc(NC(=O)CSc2nnc(-c3ccccc3)n2Cc2ccco2)no1`, the AC50 was 10 µM (active).

Take `C#CCN(C)Cc1ccccc1`: the AC50 entry was “inactive”.

For the compound `O=C(O)CCSC1=NCCN1`, the activity, negative = inhibition was 42% [at 11.4 µM].

As for `CCOC(=O)CSC1=C(C#N)C(C)C2=C(CCCC2=O)N1` (centres undefined), the AC50 was 0.708 µM (active).

For the compound `c1nc(NCCN2CCOCC2)c2cc(-c3ccoc3)ccc2n1`, the AC50 result was “inactive”.

`C=CCOc1c(Br)cc(CNc2ccc(NC(=O)C(C)C)c(OC)c2)cc1OC`: the concentration at half-maximal activity (AC50) was 3.55 µM (active).

For the compound `O=C(CC(c1ccccc1)c1ccccc1)NCC1CCCO1` (centres undefined), the AC50 is 14.1 µM (active).

Regarding `c1ccc(-n2ncc3c2ncn2cnnc32)cc1`, the AC50 result was “inactive”.

For the compound `COCC(=O)O[C@]1(CCN(C)CCCc2nc3ccccc3[nH]2)CCc2cc(F)ccc2[C@@H]1C(C)C`, the AC50 result was “inactive”.

Regarding `CC(C)CO/N=C1/C[C@@H](O)[C@@H](O)[C@@H]2[C@@H]3C(=O)N(C[C@@H]4CCCO4)C(=O)[C@H]3CC[C@@H]12`, the activity, negative = inhibition was -18.3% [at 11.4 µM].

For `COc1cccc(-c2nc(N(C)Cc3ccco3)c3ccccc3n2)c1`, the AC50 was 20 µM (active).

As to `COCCNC(=O)c1cc2c3ccccc3n(C)c2s1`, the concentration at half-maximal activity (AC50) was 11.2 µM (active).

As for `CCN(CC)C(=O)CCNS(=O)(=O)c1ccc(C)cc1`, the half-maximal activity concentration (AC50) is 5.01 µM (active).

As for `Cc1ccccc1-c1nc(N2CCN(C)CC2)c2ccccc2n1`, the AC50 result is “inactive”.

Regarding `CN1CCN(c2ccnc(-c3ccc(N(C)C)cc3)n2)CC1`, the AC50 result was “inactive”.

Regarding `COc1ccc(-n2c(=O)c(-c3ccccc3)nc3cnc(N4CCOCC4)nc32)cc1`, the AC50 entry is “inactive”.

As to `COc1ccccc1C(=O)NC(=S)N1CCCc2ccccc21`, the AC50 is 2 µM (active).

In the case of `COc1ccccc1C(c1nnnn1C(C)(C)C)N1CCCc2ccccc21` (centres undefined), the half-maximal activity concentration (AC50) was 4.47 µM (active).

Consider `CC(C(=O)NCc1ccc2c(c1)OCO2)N1c2cccc3cccc(c23)S1(=O)=O` (centres undefined), for which the AC50 is 0.794 µM (active).

As for `COc1ccccc1N1CCN(CCCCN2C(=O)c3ccccc3C2=O)CC1`, the AC50 result was “inactive”.

With `O=C(OC(C(=O)NC1CCCC1)c1ccncc1)C1=Cc2ccccc2OC1` (centres undefined), the AC50 is 1.12 µM (active).

For the compound `COc1ccc2c(c1)N(CC[C@H]1CCCCN1C)c1ccccc1S2`, the activity, negative = inhibition was -12% [at 11.4 µM].

Turning to `O=C1N/C(=C\c2ccc(N3CCOCC3)c(F)c2)C(=O)N1Cc1ccccc1`, the half-maximal activity concentration (AC50) is 14.1 µM (active).

As for `CCC/C=C(\CCC)C(NS(=O)(=O)c1ccc(C(F)(F)F)cc1)c1ccc(C(=O)OC)cc1` (centres undefined), the half-maximal activity concentration (AC50) is 2.51 µM (active).

`Cc1cnc(CNc2nc(-c3ccc(C(=O)N(C)C)cc3)nc3ccccc23)cn1`: the AC50 entry is “inactive”.

As to `O=c1[nH]c2cc([N+](=O)[O-])c([N+](=O)[O-])cc2[nH]c1=O`, the AC50 entry was “inactive”.

With `c1cncc(-c2ccc3ncnc(NC4CCNCC4)c3c2)c1`, the AC50 result was “inactive”.

In the case of `COc1cc(C)nc(N2CCCC(C(=O)Nc3cc(Cl)ccc3OC)C2)n1` (centres undefined), the AC50 is 0.126 µM (active).

Consider `C=C1C(=O)O[C@@H]2[C@@H]1CC/C(C)=C\CC[C@@]1(C)O[C@H]21`, for which the AC50 entry was “inactive”.

Take `COc1cnc(NS(=O)(=O)c2ccc(N)cc2)nc1`: the activity, negative = inhibition is -19.3% [at 25.6 µM].

Regarding `N#Cc1cccc(NC(=O)N2CC[C@@]3(CCCN(C(=O)c4ccco4)C3)C2)c1`, the AC50 entry was “inactive”.

Consider `c1cncc(-c2cncnc2-n2ccnc2)c1`, for which the AC50 entry is “inactive”.

Consider `COc1cc(OC)cc(C(=O)NC(=S)NCCc2ccccc2)c1`, for which the AC50 is 2.51 µM (active).

For the compound `CCOc1ccc(OCC)c(-c2c(=O)n(OCc3ccccc3C(=O)OC)c3ccccc3[n+]2[O-])c1`, the AC50 was 4.47 µM (active).

Consider `Cc1cc(C)c(S(=O)(=O)Nc2cccc(C(F)(F)F)c2)c(C)c1`, for which the concentration at half-maximal activity (AC50) was 3.16 µM (active).

Turning to `C=C1C(=O)C=C2CN(C(=O)c3ccccc3)[C@@](Cc3ccc(OC)cc3)(C(=O)OC)[C@@H]12`, the AC50 is 20 µM (active).

As for `C(=C\c1nnc(-c2cccs2)o1)/c1ccccc1`, the AC50 was 22.4 µM (active).

Take `COc1ccc(Cc2nnc(NC(=O)c3cccc([N+](=O)[O-])c3C)s2)cc1`: the AC50 entry was “inactive”.

In the case of `CCOC(=O)C1=C(C)N=C2c3ccccc3C(=O)C2C1c1ccc(C)cc1` (centres undefined), the half-maximal activity concentration (AC50) was 1 µM (active).

As for `CCOc1ccc(C(=O)NC(=S)N(Cc2ccccc2)Cc2ccccc2)cc1`, the half-maximal activity concentration (AC50) was 8.91 µM (active).

Turning to `C/C(CC(=O)NC1CCCC1)=N\NC(=O)Cc1cccs1`, the AC50 entry is “inactive”.

For the compound `COc1ccc(-n2c(N)c(C(=O)NCc3ccco3)sc2=S)cc1`, the half-maximal activity concentration (AC50) is 17.8 µM (active).

Regarding `COc1ccc(-c2coc3cc4oc(=O)cc(C)c4cc23)cc1F`, the AC50 was 3.55 µM (active).

As for `COc1cccc2cc(C(=O)CC3(O)C(=O)N(Cc4ccccc4)c4ccccc43)c(=O)oc12` (centres undefined), the AC50 is 25.1 µM (active).

On to `CN1CCCCC1=NCCCn1cnc2c1c(=O)n(C)c(=O)n2C`, for which the AC50 entry was “inactive”.

Consider `CCn1c2ccccc2c2nnc(NCCCO)nc21`, for which the activity, negative = inhibition was 5.92% [at 11.4 µM].

With `CCNC(=O)c1ccc(-n2nc(C)cc2-c2ccccc2)cc1`, the concentration at half-maximal activity (AC50) is 11.2 µM (active).

On to `COc1ccc(CCNC(=O)CCN2C(=O)C(C)Oc3ccc(C)cc32)cc1OC` (centres undefined), for which the concentration at half-maximal activity (AC50) was 20 µM (active).

With `CCc1ccc(N2CC(C(=O)NC3=NCCS3)CC2=O)cc1` (centres undefined), the AC50 was 15.8 µM (active).

On to `CN(C)c1ccc(-c2nccc(NCc3ccccc3)n2)cc1`, for which the AC50 is 25.1 µM (active).

For `c1ccc(Nc2ncnc3ccc(-c4ccoc4)cc23)cc1`, the AC50 was 2 µM (active).

For `Cc1cccc(NC(=O)CSc2nc(-c3ccccc3)c(C#N)c(=O)[nH]2)c1C`, the AC50 is 14.1 µM (active).

Turning to `Cc1cc(O)c(C(C)C)cc1C1(c2cc(C(C)C)c(O)cc2C)OC(=O)c2ccccc21`, the AC50 is 3.16 µM (active).

Regarding `O=C(CSCc1ccccc1Cl)NNC(=S)Nc1ccccc1`, the concentration at half-maximal activity (AC50) was 2.24 µM (active).

With `COCCn1c(=O)c(-c2cccc(C#N)c2)nc2cnc(N3CCN(C)CC3)nc21`, the AC50 entry is “inactive”.

For `Cc1ccc(C(=O)N/N=C/c2sc(=O)n(Cc3cccc(C(=O)O)c3)c2Cl)cc1`, the AC50 result was “inactive”.

`CCOC(=O)c1c(C)c(C(=O)NCCN2CCOCC2)c(C)n1CC`: the AC50 entry is “inactive”.

As to `O=C(NCC1CCCO1)C1c2ccccc2C(=O)N1Cc1ccc2c(c1)OCO2` (centres undefined), the AC50 result is “inactive”.

For the compound `CCCCCCCNS(=O)(=O)c1cccc2c(Cl)cccc12`, the AC50 is 0.126 µM (active).

Regarding `CCC[C@@H]1O[C@@H]2C[C@@H]3[C@H]4CCC5=CC(=O)C=C[C@@]5(C)[C@H]4[C@H](O)C[C@@]3(C)[C@@]2(C(=O)CO)O1`, the activity, negative = inhibition is -18.8% [at 25.6 µM].

For `COc1ccccc1/C=C/C(=O)c1c2c(c(C)[nH]c1=O)CCCC2`, the AC50 was 7.94 µM (active).

`COc1cccc(/C=c2/s/c(=C(\C#N)C(=O)N3CCOCC3)n(-c3ccccc3)c2=O)c1`: the AC50 entry was “inactive”.

On to `O=S(=O)(c1ccccc1)N1CCN(c2cc(-c3ccccc3)nc3ncnn23)CC1`, for which the half-maximal activity concentration (AC50) was 11.2 µM (active).

`O=C(N/N=C\c1cccc(O)c1)c1ccncc1`: the activity, negative = inhibition is -1.11% [at 11.4 µM].
